Reference: PubChem BioAssay (EPA / NIEHS)
Active and inactive are the calls of the source. How the source made its calls: active means hit-call score of the fitted dose curve at least 0.9, where 1 is the maximum; inactive means score below 0.9.

Assay: ATG_TCF_b_cat_CIS: Attagene CIS-FACTORIAL HepG2 Assay for human T-Cell-Factor with beta-catenin (TCF/b-cat) (AID 2282965)
Details: HepG2 TCF/beta-catenin cis-reporter transcription, actives raise or lower the signal
Method: ATG_CIS is a cell-based, multiplexed-readout assay that uses HepG2, a human liver cell line, with measurements taken at 24 hours after chemical dosing in a 24-well plate.ATG_TCF_b_cat_CIS is one of 52 assay component(s) measured or calculated from the ATG_CIS assay. It is designed to make measurements of mRNA induction, a form of inducible reporter, as detected with fluorescence intensity signals by Reverse transcription polymerase chain reaction (RT-PCR) and Capillary electrophoresis technology.Data from the assay component ATG_TCF_b_cat_CIS was analyzed into 1 assay endpoint. This assay endpoint, ATG_TCF_b_cat_CIS, was analyzed with bidirectional fitting relative to DMSO as the negative control and baseline of activity. Using a type of inducible reporter, measures of mRNA for gain or loss-of-signal activity can be used to understand the reporter gene at the transcription factor-level as they relate to the gene TCF7 and TCF7L2 and LEF1 and TCF7L1. Furthermore, this assay endpoint can be referred to as a primary readout, because this assay has produced multiple assay endpoints where this one serves a reporter gene function. To generalize the intended target to other relatable targets, this assay endpoint is annotated to the dna binding intended target family, where the subfamily is HMG box protein.
Human liver HepG2 cells are transiently transfected with multiple reporter transcription units (MRTUs) in 6-well plates using FuGene 6 reagent (Roche; 3 ml FuGene/1 mg DNA). The MRTU constructs are regulated by a cis-regulating element (promoter). […] A major difference between the CIS and TRANS system is that in CIS activities of endogenous TFs are measured, whereas the TRANS assay evaluates changes in activities of exogenous, chimeric NR-Gal4 proteins. […] At the end of 24 hour incubation, total RNA was isolated using TriZol reagent (Invitrogen). The isolated RNA is then reverse-transcribed using oligo(dT) primer and Mo-MLV reverse transcriptase (Invitrogen) with DNAse I (Ambion) treatment for 30 min. The one-tenth of the produced cDNA was amplified by PCR using Taq DNA polymerase (Invitrogen) and two reporter sequence-specific primers. The PCR products were fluorescently labeled by primer extension with 6-arboxyfluorescein (6-FAM) 5'-labeled reporter sequence-specific primer (2 min at 95 C, 20 s at 68 C and 10 min at 72 C) and these products were digested with 5U of HpaI (New England Biolabs) for 2h at 37 C. The fragments were purified using Qiaquick PCR columns (Qiagen), analyzed on an ABI 3130xL genetic analyzer (Applied Biosystems) with peak positions identified by using a set of X-rhodamine (ROX)-labeled MapMarker1000 molecular weight standards (BioVentures). The raw capillary electrophoresis data was processed using Attagraph software (Attagene).

Question: With `CCCCCCCCCOC(C)=O` as the molecule, how does the outcome read?
Answer: inactive

Question: Which outcome does the source give for `CNC(=O)Oc1ccc2c(c1)[C@]1(C)CCN(C)[C@@H]1N2C` here?
Answer: inactive

Question: With `Cc1ccc(C(=O)O)o1` as the molecule, how does the outcome read?
Answer: inactive

Question: Which outcome does the source give for `C/C=C(\C)C(=O)OCc1ccccc1` here?
Answer: inactive

Question: With `COc1ccc(Nc2ccccc2)c(C)c1` as the molecule, how does the outcome read?
Answer: inactive

Question: For `C=CC(C)(O)CCC=C(C)CCC=C(C)C` (stereo not given), which outcome is on record?
Answer: inactive

Question: Which outcome does the source give for `O=C[C@@H](O)[C@H](O)[C@H](O)CO` here?
Answer: inactive

Question: For `CC(C)(Oc1ccc(CCNC(=O)c2ccc(Cl)cc2)cc1)C(=O)O`, which outcome is on record?
Answer: inactive

Question: For `COc1c(Cl)c(Cl)c(Cl)c(Cl)c1Cl`, which outcome is on record?
Answer: inactive

Question: For `O=C(O)c1cccc(C(F)(F)F)c1`, which outcome is on record?
Answer: inactive

Question: With `C=CCOC(=O)CCC1CCCCC1` as the molecule, how does the outcome read?
Answer: inactive

Question: For `CN(C)CCCN`, which outcome is on record?
Answer: inactive

Question: With `O=C1CCCCCCCCCCOCCCCO1` as the molecule, how does the outcome read?
Answer: inactive

Question: For `CO[Si](C)(OC)c1ccccc1`, which outcome is on record?
Answer: inactive

Question: For `CC1CCC(C(C)CS)CC1S` (stereo not given), which AC50 is on record?
Answer: 49.4 µM (active)

Question: With `CCCCc1ccc(N)cc1` as the molecule, how does the AC50 read?
Answer: 28.2 µM (active)

Question: For `O=C(O)Cc1cccc2ccccc12`, which outcome is on record?
Answer: inactive

Question: With `OCC(CO)(CO)COCC(CO)(CO)CO` as the molecule, how does the outcome read?
Answer: inactive

Question: With `COC(=O)c1ccc(C)cc1` as the molecule, how does the outcome read?
Answer: inactive

Question: With `CCCCCCCCCCCCN(CCCCCCCCCCCC)CCCCCCCCCCCC` as the molecule, how does the outcome read?
Answer: inactive

Question: Which outcome does the source give for `CC1=CCC(O)(C(C)C)CC1` (stereo not given) here?
Answer: inactive

Question: For `[Ca+2]`, which outcome is on record?
Answer: inactive

Question: For `C=CC(=O)NCOCC(C)C`, which outcome is on record?
Answer: inactive

Question: With `CNC[C@H](O)c1cccc(O)c1` as the molecule, how does the outcome read?
Answer: inactive

Question: For `CN(C)CCOCCN(C)C`, which outcome is on record?
Answer: inactive

Question: With `CC(C)=CCC/C(C)=C/COC=O` as the molecule, how does the outcome read?
Answer: inactive

Question: Which outcome does the source give for `COc1cc(C(C)(C)C)c(O)c(C(C)(C)C)c1` here?
Answer: inactive

Question: For `Fc1c(F)c(F)c(Br)c(F)c1F`, which outcome is on record?
Answer: inactive

Question: For `C=O`, which outcome is on record?
Answer: inactive

Question: Which outcome does the source give for `CC(C#N)(CCC(=O)O)N=NC(C)(C#N)CCC(=O)O` (stereo not given) here?
Answer: inactive

Question: For `Cc1c(N(C)C)c(=O)n(-c2ccccc2)n1C`, which outcome is on record?
Answer: inactive

Question: With `CN(C)c1ccc(O)c2c1C[C@H]1C[C@H]3[C@H](N(C)C)C(=O)C(C(N)=O)=C(O)[C@@]3(O)C(=O)C1=C2O` as the molecule, how does the outcome read?
Answer: inactive

Question: With `O=C1c2ccccc2C(=O)N1SC1CCCCC1` as the molecule, how does the outcome read?
Answer: inactive

Question: With `CC(O)C(C)O` (stereo not given) as the molecule, how does the outcome read?
Answer: inactive

Question: Which outcome does the source give for `CCCCCCCCCCC(CO)CCCCCCCC` (stereo not given) here?
Answer: inactive

Question: With `O=C(O)COCCN1CCN(C(c2ccccc2)c2ccc(Cl)cc2)CC1` (stereo not given) as the molecule, how does the outcome read?
Answer: inactive

Question: With `O=P(c1ccccc1)(c1ccccc1)c1ccccc1` as the molecule, how does the outcome read?
Answer: inactive

Question: Which outcome does the source give for `CCC(=O)OCCC(C)CCC=C(C)C` (stereo not given) here?
Answer: inactive

Question: For `CCC(=O)OCc1ccccc1`, which outcome is on record?
Answer: inactive

Question: Which AC50 does the source give for `N#Cc1nc(Cl)c(Cl)c(Cl)c1Cl` here?
Answer: 3.82 µM (active)
